High-throughput results: PubChem BioAssay, National Center for Advancing Translational Sciences (NCATS)
NPSR antagonist – neuropeptide S receptor (human) antagonism, cAMP; Q6W5P4; CHO-NPSR cells, cAMP TR-FRET, antagonist mode; Potency, µM (series often up to 38.3 µM), without a hit: at the highest dose activity change, negative = inhibition, actives largely listed as inhibitors; 220,000 tested, 1% active; note: nearly all actives have a fitted effect of over 50% in size
Target sequence (Q6W5P4 whole entry, looked up): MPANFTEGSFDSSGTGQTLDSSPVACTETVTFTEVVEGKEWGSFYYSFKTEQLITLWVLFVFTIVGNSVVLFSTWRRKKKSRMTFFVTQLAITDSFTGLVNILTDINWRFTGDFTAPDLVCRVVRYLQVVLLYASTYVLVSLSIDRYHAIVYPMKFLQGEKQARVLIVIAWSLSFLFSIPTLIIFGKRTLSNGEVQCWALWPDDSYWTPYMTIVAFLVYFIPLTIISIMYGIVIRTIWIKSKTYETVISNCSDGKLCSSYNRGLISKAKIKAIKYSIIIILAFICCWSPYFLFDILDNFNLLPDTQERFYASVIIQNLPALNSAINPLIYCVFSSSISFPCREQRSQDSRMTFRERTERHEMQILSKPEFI
Luc counter – blocks Kinase-Glo luciferase, a counter-screen artifact; Q27757; Kinase-Glo luciferase, ATP luminescence, 8 min; Potency, µM (titrated, usually from 38.3 µM), inactives show at the top dose activity change, negative = inhibition, usual class: inhibitors; 200,000 tested, 0.28% active; AID 1379; note: nearly all actives have a fitted effect of over 60% in size
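Kinase-Glo luciferase light output from ATP and luciferin was measured with 10 uM ATP, within the enzyme's linear range. Buffer: 50 mM imidazole pH 7.2, 50 mM KCl, 7 mM MgCl2, 0.01% Tween 20, 0.05% BSA; luminescence read after 8 min at ambient temperature.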
Tau fibril ThT – inhibitors of human tau fibril formation, thioflavin T binding; P10636; Potency, µM (doses to about 57.4 µM), inactives show top-dose activity, negative = inhibition, hits mostly inhibitors; 270,000 tested, 2.1% active; recombinant tau K18 P301L, heparin-induced fibrillization, ThT fluorescence; note: nearly all actives have a fitted effect of over 55% in size
Target sequence (P10636 561-689 P618L limits assumed): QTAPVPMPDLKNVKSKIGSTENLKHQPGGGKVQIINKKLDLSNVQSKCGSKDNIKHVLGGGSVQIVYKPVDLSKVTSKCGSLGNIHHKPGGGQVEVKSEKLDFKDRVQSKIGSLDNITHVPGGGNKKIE
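K18 P301L tau (15 uM + 0.24 uM Alexa 594-tagged), heparin 20 uM, NaOAc pH 7, 6 h 37 C; ThT 30 uM, 1 h RT, ex 450/em 510 nm.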
Tau fibril FP – tau fibrillization inhibition (FP); K18 P301L tau heparin fibrillization, Alexa594 FP, 6 h; Potency, µM (series often up to 57.7 µM), for inactives: at the highest dose activity, negative = inhibition, hits mostly inhibitors; 280,000 tested, 0.39% active; AID 1468; note: nearly all actives have a fitted effect of over 55% in size
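Human tau K18 […] P301L fragment, 15 uM unlabeled plus 0.24 uM Alexa 594-labeled tau (final), with compound and 20 uM heparin in 100 mM sodium acetate pH 7; 6 hr at 37 C, then Alexa 594 FP read.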
Tau fluor cs – counter-screen for tau fibril formation inhibitors; 280,000 tested, 0.93% active; Potency, µM (series often up to 57.7 µM), for inactives: at the top dose activity change, negative = decrease; tau K18 P301L Alexa594 fluorescence, heparin fibrillization; AID 1463; note: nearly all actives have a fitted effect of over 55% in size
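Human tau K18 P301L (15 uM unlabeled, 0.24 uM Alexa 594-labeled) in 100 mM sodium acetate pH 7 with 20 uM heparin, 6 hr at 37 C. ThT 30 uM added, 1 hr ambient; Alexa 594 FP and total fluorescence read at 555/632 nm.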
* = called active by the depositor; ? = inconclusive; nt = not tested or not shown; [ ] = remark or other dose. Compounds with a hit are over-represented: about 3.3% of the library has one in this group of screens. Calls come from the whole dose curve; as a rule, active = well fitted curve in the direction sought with a large enough effect; inconclusive = small, poorly fitted or top-dose-only effect, or another doubt; inactive = no such curve, though single readings can be large; an effect the other way counts as inactive or inconclusive. % is set by controls: 0 for no effect and ±100 for the full control effect; potency is the fitted concentration of half-maximal effect.

SMILES | NPSR antagonist | Luc counter | Tau fibril ThT | Tau fibril FP | Tau fluor cs
COc1ccc(N=C2S/C(=C\c3ccc(N4CCOCC4)o3)C(=O)N2CCc2c[nH]c3ccccc23)cc1 | ? | -8.5% | 14.1µM* | 6.1% | ?
CN1C2CCC1/C(=C\c1ccccc1)C(=O)/C2=C\c1ccccc1 | ? | 2.1% | 15.8µM* | ? | -25.0%
O=C1C(=C2CCCCC2)SC(=S)N1Cc1ccco1 | -21.4%[46.1 µM] | -1.8% | 25.1µM* | ? | -21.4%
O=C1C(C=NCc2ccncc2)=C(O)c2ccccc21 | -11.5%[46.1 µM] | 21.4% | -7.2% | -0.1% | -4.7%
Cc1[nH]nc2c1C(c1ccc(-c3ccc(Cl)cc3)o1)C(C#N)=C(N)O2 (stereo not drawn) | -25.0% | 0.6% | 10µM* | -8.7% | ?
O=C1C(Cl)=C(N2CCC(C(=O)O)CC2)C(=O)c2ccccc21 | -6.5%[7.67 µM] | nt | 4.47µM* | 11.2µM* | 10µM*[quencher]
COc1ccccc1Nc1nc(C)cs1 | -3.2%[46.1 µM] | -3.1% | 22.4µM* | ? | ?
CC(C)C(NS(=O)(=O)c1c(Cl)cccc1Cl)C(=O)OCC(=O)c1c[nH]c2ccccc12 (stereo not drawn) | -36.8% | -1.5% | 5.3% | ? | 8.91µM*[quencher]
COc1cccc(C(=O)/C=C/Nc2ccc(S(=O)(=O)Nc3onc(C)c3C)cc2)c1 | -24.3% | -0.3% | ? | 4.0% | -12.9%
O=S(=O)(O)CCS | nt | -4.5% | 22.4µM* | ? | -14.1%
CCCCC[C@H](O)/C=C/C=C\C/C=C\C/C=C\CCCC(=O)O | nt | -4.8% | -2.5% | 4.0% | 2.3%
Cn1c(=O)c(Nc2ccc(O)cc2)c2c3c(cccc31)C(=O)c1ccccc1-2 | -24.0% | -14.1% | 7.94µM* | ? | 14.1µM*[quencher]
CCOc1ccc(C(=O)c2ccc(OC)c(O)c2O)cc1 | nt | -6.9% | 15.8µM* | ? | ?
c1ccc(-c2ccc(-c3ccccn3)nn2)nc1 | -8.3%[46.1 µM] | 10µM* | -8.3% | -14.5% | 0.0%
O=C(Nc1nc2ccc(F)cc2s1)c1nc(S(=O)(=O)Cc2ccccc2F)ncc1Cl | nt | nt | 10µM* | -10.7% | -21.0%
Nc1nc(N)c(N=Nc2ccc(Cl)cc2)c(=O)[nH]1 | 0.8% | -5.7% | ? | 8.2% | -2.2%
CCc1ccc(N2C(=O)Cc3c2nc(N)c(C#N)c3N)cc1 | -17.5%[46.1 µM] | -7.2% | ? | ? | ?
O=C1c2cccc3cccc(c23)C(=O)N1c1nccs1 | -2.0%[46.1 µM] | -0.8% | -1.3% | 3.0% | 11.2%
O=c1c2c(-c3ccc(Cl)cc3)csc2ncn1/N=C/c1cccc([N+](=O)[O-])c1O | -6.0% | 6.9% | 15.8µM* | 1.1% | -10.6%
CC(=O)/C(N=Nc1ccc(C(=O)O)cc1)=C(\C)O | -28.8% | nt | -11.8% | -6.8% | -11.2%
CNC(=S)N/N=C/c1ccc(-c2ccc(Cl)c([N+](=O)[O-])c2)o1 | 19.1% | -10.9% | ? | -12.5% | ?
Cc1cc(C(=O)Nc2ccc(OCc3ccccc3)cc2)c(C)o1 | -33.2% | 11.2µM* | ? | -7.0% | ?
CCN(CCCNC(=O)c1cc(Nc2ccc(OC)cc2OC)nc2ccccc12)c1cccc(C)c1 | nt | nt | ? | 5.0% | 7.08µM*[quencher]
Cc1ccc(NC(=S)NC(=O)c2ccc(-c3ccc(Cl)cc3)o2)c(O)c1 | -18.7% | 2.5% | 11.0% | 9.3% | 5.2%
CCc1ccc(NC(=O)c2sc3nc(C)c(Cl)c(C)c3c2NC(=O)c2ccccc2)cc1 | nt | nt | 0.8% | -2.6% | 2.7%
SMILES | NPSR antagonist | Luc counter | Tau fibril ThT | Tau fibril FP | Tau fluor cs
COc1ccc(NC2=CC(c3ccc(OC)c(OC)c3)N(c3ccc(OC)cc3)C2=O)cc1 (stereo not drawn) | -11.3% | 0.1% | -1.5% | 7.6% | 0.3%
CC(=O)OCC1=C(C(=O)O)N2C(=O)[C@@H](NC(=O)Cc3cccs3)[C@H]2SC1 | ? | -4.4% | ? | ? | -15.1%
N#CCCCS(=O)(=O)c1nnnn1-c1ccc(Br)cc1 | nt | 0.7% | -4.7% | -3.8% | -1.7%
COc1ccccc1CN1COc2ccc3c(C)cc(=O)oc3c2C1 | nt | nt | 8.3% | 3.9% | 7.2%
COc1ccc(/C=C/c2cc(C(F)(F)F)on2)cc1 | 2.1% | nt | -3.6% | 2.0% | -1.3%
COc1ccc(NC(=O)Cc2ccc(C)cc2)c([N+](=O)[O-])c1 | 4.9% | -0.2% | -11.9% | -5.7% | -18.4%
Cc1cc(N/N=C/c2ccc(O)c(C)c2O)nc(-c2ccccc2O)n1 | ? | 0.2% | ? | ? | 7.94µM*[quencher]
O=C1CCCC/C1=C\Nc1ccc(O)cc1 | -15.7%[46.1 µM] | -12.5% | 15.8µM* | ? | ?
Cc1c(/C=N/NC(=O)c2ccc(O)cc2)c2ccccn2c1C(=O)c1ccc(F)cc1 | -16.8% | -3.1% | ? | ? | 15.8µM*[quencher]
Cc1nc(SCc2cccc(Cl)c2)nc2c1CCCC2 | nt | nt | -12.0% | 9.5% | -4.7%
O=C(Nc1ccc2c(c1)CCC2)C1CCN(c2c3c(nc4ncnn24)CCC3)CC1 | -5.7%[46.1 µM] | 2.4% | ? | 10.1% | -22.6%
CCCNS(=O)(=O)c1cc(-c2nn3c(C)nnc3c3ccccc23)ccc1C | nt | nt | -7.6% | -14.1% | -13.8%
O=C(N/N=C/c1ccco1)c1cccc(S(=O)(=O)Nc2ccccc2Cl)c1 | -3.8% | -0.9% | -9.7% | 3.1% | -0.6%
NC(N)=NCCC[C@H](NC(=O)[C@@H](N)Cc1ccc(O)cc1)C(=O)O | nt | nt | -7.6% | -4.1% | -3.9%
O=C(/C=C/NNC(=O)c1ccc(Cl)cc1)c1ccccc1 | -16.0% | 0.7% | 22.4µM* | -1.2% | -13.4%
Cc1ccc(S(=O)(=O)N2CCN(S(=O)(=O)N3CCCCC3)CC2)cc1 | -11.8%[46.1 µM] | 2.7% | 7.6% | 4.8% | 3.5%
COc1ccccc1Nc1c([N+](=O)[O-])cc(C)cc1[N+](=O)[O-] | 8.1% | -3.6% | -19.9% | 1.3% | -27.4%
CCc1cccc(C)c1NS(=O)(=O)c1ccc2c(c1)NC(=O)C(C)C(=O)N2 (stereo not drawn) | nt | nt | 1.4% | -3.1% | -2.7%
C=Cc1ccc(CSc2nnc(C)n3c2cc2occc23)cc1 | nt | nt | ? | -7.6% | -25.3%
Cc1ccc(P(=O)(CSC(=N)N)c2ccc(C)cc2)cc1 | 9.7% | -4.2% | 12.6µM* | ? | -15.7%
CC(=O)/C(=C/N(C)C)C(=O)Nc1ccc(Cl)cc1Cl | -1.2% | -6.4% | -2.9% | 7.9% | -3.3%
